Experimental data published in PubChem BioAssay AID652061 (Broad Institute, 2013).
Some of the results follow. Calls of active or inactive are those of the source.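 How the source made its calls: active means signal increase whose fitted curve reaches an absolute level of 40 at a concentration under 10 µM; inactive means activity opposite to the expected increase, or the rest.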

experiment: enhancers of UUG start codon usage in yeast, dose response, S. cerevisiae, UUG firefly luciferase, cherry-pick, set 2 (AID 652061); details: luminescence, 4 h, 100% means double the DMSO signal; max activity: measured here: max activity, test 2, at 38 µM, test 2, stronger effect = higher value unless noted; series mostly up to 38 µM;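 further: 0% = median DMSO signal and 100% = twice the DMSO signal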

Row | SMILES | outcome | max activity
1 | COCCCNC(=O)Cn1cc(C(=O)C2CC2)c2ccccc21 | inactive | -7.83% [measured here: max activity, test 2, at 1.35 µM, test 2, stronger effect = higher value]
2 | CCOC(=O)C(=Cc1ccccc1OC)C(=O)OCC | inactive | 9.08% [measured here: max activity, test 2, at 0.15 µM, test 2, stronger effect = higher value]
3 | CC(C)C#Cc1ccc2c(c1)O[C@@H](CN(C)C(=O)CN(C)C)[C@@H](C)CN([C@H](C)CO)S2(=O)=O |  | -9.02% [at 0.3 µM, test 1, stronger effect = higher value] (inactive)
4 | C#CCSc1nnc(-c2sc3ccccc3c2Cl)o1 | inactive | 6.33% [measured here: max activity, test 2, at 0.46 µM, test 2, stronger effect = higher value]
5 | O=C(C1CCC1)N1C[C@H]2[C@@H](c3ccccc31)[C@@H](CO)N2C(=O)c1ccccc1F |  | 6.68% [at 0.035 µM, test 1, stronger effect = higher value] (inactive)
6 | O=C(c1cccnc1)N1C[C@H]2[C@@H](c3ccccc31)[C@H](CO)N2C(=O)C1CC1 |  | 24.4% [at 0.035 µM, test 1, stronger effect = higher value] (inactive)
7 | c1ccc(-n2cccc2)c(N2CCCCC2)c1 | inactive | 8.5% [measured here: max activity, test 2, at 0.05 µM, test 2, stronger effect = higher value]
8 | C[C@@H]1CN([C@@H](C)CO)C(=O)c2cc(Br)cnc2O[C@@H]1CN(C)C(=O)C1CCCCC1 |  | -6.87% [at 0.9 µM, test 1, stronger effect = higher value] (inactive)
9 | O=C(N[C@H]1CC[C@@H](CCNS(=O)(=O)Cc2ccccc2)O[C@H]1CO)c1ccccc1F |  | 8.33% [at 0.035 µM, test 1, stronger effect = higher value] (inactive)
10 | CC(=O)Nc1ccccc1-c1cn(CC(=O)N2CCOCC2)nn1 |  | 8.61% [at 75 µM, test 1, stronger effect = higher value] (inactive)
11 | CC1CCCN(S(=O)(=O)c2ccc(N(C(=O)c3cnccn3)C(C(=O)NC3CCCCC3)c3cccs3)cc2)C1 (configuration not stated) | inactive | -8.84% [measured here: max activity, test 2, at 0.05 µM, test 2, stronger effect = higher value]
12 | COc1ccc(NC(=O)N(C)C[C@H]2OCCCC[C@@H](C)Oc3ccc(NC(=O)NC4CCCCC4)cc3C(=O)N([C@@H](C)CO)C[C@H]2C)cc1 |  | 8.38% [at 26 µM, test 1, stronger effect = higher value] (inactive)
13 | C[C@@H]1CN([C@@H](C)CO)S(=O)(=O)c2ccc(C#Cc3ccc(F)cc3)cc2O[C@H]1CN(C)C(=O)NC1CCCC1 |  | 10% [at 2.85 µM, test 1, stronger effect = higher value] (inactive)
14 | CC(=O)N1CC(=O)N(CC(=O)Nc2ccc(Br)cc2)C1=S | inactive | 9.59% [measured here: max activity, test 2, at 1.35 µM, test 2, stronger effect = higher value]
15 | O=C(COc1ccc(Cl)cc1)NCc1nnc(SCC(=O)NCC2CCCO2)o1 (configuration not stated) | inactive | -8.21% [measured here: max activity, test 2, at 0.15 µM, test 2, stronger effect = higher value]
16 | CCc1cccc(C)c1N(C(=O)Cn1c(CO)nc2ccccc21)C(C)COC (configuration not stated) | inactive | 6.66% [measured here: max activity, test 2, at 12 µM, test 2, stronger effect = higher value]
17 | CN1CCN(C(=O)/C(=C\c2cccs2)NC(=O)c2cccs2)CC1 | inactive | 13.1%
18 | CC1CCC(NC(=O)C2c3ccccc3C(=O)N2Cc2ccc3c(c2)OCO3)CC1 (configuration not stated) | inactive | -4.01%
19 | Cc1c(Nc2cc(N3CCCC(C)C3)c3nonc3c2[N+](=O)[O-])c(=O)n(-c2ccccc2)n1C (configuration not stated) | inactive | 9.02%
20 | Cc1onc(-c2ccc(Cl)cc2)c1-c1ccnn1S(=O)(=O)c1ccc(Cl)cc1 | inactive | 13.9%
21 | Cc1ccc(F)cc1NC(=O)Cc1nn(C)c(=O)c2ccccc12 | inactive | -14.8% [measured here: max activity, test 2, at 12 µM, test 2, stronger effect = higher value]
22 | COc1ccc(CCN2C(=O)[C@@]3(Cc4ccccc42)c2ccccc2C(=O)N(Cc2ccccc2C(F)(F)F)[C@H]3c2ccc(CO)cc2)cc1 |  | 5.62% [at 26 µM, test 1, stronger effect = higher value] (inactive)
23 | O=C1N=C(N2CCc3ccccc3C2)S/C1=C\c1ccc(O)cc1 | inactive | 7.99% [measured here: max activity, test 2, at 12 µM, test 2, stronger effect = higher value]
